Screens: PubChem BioAssay, National Center for Advancing Translational Sciences (NCATS)
An excerpt weighted towards active compounds, which were near 1.4% of everything screened.
MmCpn inh – Inhibitors of TCP-1 ring complex (TRiC) of Methanococcus maripaludis (MmCpn): qHTS. purified Mm-Cpn ATPase, ADP Transcreener TR-FRET. Potency, µM (doses to about 76.9 µM), inactives show top-dose activity, negative = inhibition, most hits filed as inhibitors. hit rate 0.031% among 330,000. AID 504842, 2011; active means well fitted inhibition curve with a large enough effect; inconclusive means small, poorly fitted or top-dose-only effect; further: potency means the concentration at half of the fitted maximal effect; on the % scale 0 is the no-effect control and ±100 the full control effect; nearly all actives have a fitted effect of over 80% in size
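Measured: ADP formation by purified Mm-CPN. Conditions: 25 nM protein, 10 uM ATP, Tris pH 7.4 with Mg2+, K+ and DTT, 37°C for 30 min. Detection: Transcreener HTRF after 30 min at room temperature.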
KCNH2 WT inh – qHTS for Inhibitors of KCHN2 3.1: Wildtype qHTS; Voltage-gated inwardly rectifying potassium channel KCNH2 (Homo sapiens), Q12809; U2OS, BacMam KCNH2, thallium flux FluxOr; stronger effect = lower value; activity change, % at 1.84 µM; hit rate 0.37% among 340,000; AID 720551, 2013;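 active means maximum activity change below -70%; inconclusive means maximum activity change between -70% and -50%; inactive means maximum activity change above -50%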; further: on the % scale 0 is the no-effect control and ±100 the full control effect
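U2OS cells were transduced with wild-type KCNH2 virus (2.03 x 10^8 / mL) for 4 h at room temperature, then cultured overnight at 37 C. Thallium flux was read with FluxOr dye. Rate constants were normalized to DMSO controls.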
Rango-impB inh – qHTS Assay for Inhibitors of Rango (Ran-regulated importin-beta cargo) - Importin beta complex formation | Rango CFP/YFP FRET sensor + importin beta, 45 min | Potency, µM (highest dose often 92.2 µM), for the others: top-dose inhibition of complex formation | hit rate 0.031% among 340,000;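 further: potency means the concentration at half of the fitted maximal effect; 0% = DMSO wells and 100% = buffer wells lacking importin beta; nearly all actives have a fitted effect of over 15% in size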
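Inhibition scored from the CFP 486 nm/YFP 530 nm FRET ratio 45 min after adding 0.125 microM importin beta to 50 nM Rango biosensor preincubated 5 min with compound (room temperature, PBS with DTT, Tween-20, BSA). No-importin wells as positive control.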
KCNH2 3.1 block – qHTS for Inhibitors of KCHN2 3.1: Mutant qHTS; Potassium voltage-gated channel subfamily H member 2, brain isoform KCNH2 3.1 (human); U2OS KCNH2 3.1, thallium flux FluxOr; stronger effect = lower value; activity change, % (tested at about 1.8 µM); hit rate 0.95% among 340,000; AID 720553, 2013;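 active means maximum activity change below -70%; inconclusive means maximum activity change from -70% to -50%; inactive means maximum activity change above -50%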;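 further: thallium influx rate constant from kinetic fluorescence after stimulation buffer; on the % scale 0 is the no-effect control and ±100 the full control effect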
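Normalized rate constant (relative to positive and negative DMSO controls) derived from a 2 min kinetic fluorescence read after stimulation; U2OS cells expressing the 3.1 isoform via virus at 1.77 x 10^8 /mL.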
CCT chaperon mod – High-Throughput Screening for Modulators of Cytosolic Chaperonin Activity; purified chaperonin ATPase assay, HTRF ADP detection, 30 min; activity change, % (test concentration not listed), hits read low; hit rate 0.3% among 360,000; AID 651819, 2012; in the data active means activity change below about -30%; further: on the % scale 0 is the no-effect control and ±100 the full control effect
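TRiC (40 or 20 nM final, by batch activity) in 30 mM Tris pH 7.4, 100 mM KCl, 5 mM MgCl2, 1 mM DTT was treated with compound at 76 uM single dose, then 10 uM ATP, 30 min at 37 °C. ADP was read by HTRF Transcreener.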
Rango dissoc inh – qHTS Assay for Inhibitors of RanGTP induced Rango (Ran-regulated importin-beta cargo) - Importin beta complex dissociation | Biochemical FRET Rango-importin beta, RanGTP-induced dissociation | Potency, µM (top dose mostly 46.1 µM), for inactives: at the top dose activity change, negative = inhibition | hit rate 0.071% among 340,000 | AID 540253, 2011; further: potency means the concentration at half of the fitted maximal effect; % of control where 0% means no effect; nearly all actives have a fitted effect of over 45% in size
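Two FRET readings bracket the reaction: one 5 min after compound meets Rango–importin beta, another 45 min after RanGTP-RCC1 (0.6 uM Ran, 0.2 uM RCC1, 2 mM GTP) is added. Only the second defines inhibition.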
* = called active by the depositor; ? = inconclusive; . = no result given; ! = a repeat was not active. Unless noted, the call rests on the fitted dose curve.

SMILES	MmCpn inh	KCNH2 WT inh	Rango-impB inh	KCNH2 3.1 block	CCT chaperon mod	Rango dissoc inh
COc1ccc(CNC(=O)COc2ccc(S(=O)(=O)N3CCCCC3)cc2)cc1	-4%	-131*	0%	-13	1	1%
Cc1ccc(N2CCN(C(=O)c3ccccc3NC(=O)c3ccccc3C(=O)O)CC2)cc1	?	-72*	-3%	-9	2	0%
O=C(Nc1ccc(Br)cn1)c1cccc(C(=O)Nc2ccc(Br)cn2)c1	-25%	10	6%	-77*	0	21%
O=C(/C=C/c1ccc(Cl)cc1Cl)N1CCN(c2ccc([N+](=O)[O-])c(N3CCOCC3)c2)CC1	0%	-1	4%	-18	0	-4%
CCCCN(Cc1ccco1)S(=O)(=O)c1csc(C(N)=O)c1	0%	-159*	2%	-182*	0	1%
CCOC(=O)c1ccc(NC(=S)N(CCN2CCCCCC2)Cc2ccco2)cc1	4%	15	-2%	-90*	0	-11%
COc1cc(/C=C/C(=O)OCC(=O)N2CCCc3ccccc32)ccc1O	0%	-3	?	-2	1	15µM*
CN(CC1CCOCC1)C(=O)CC1C(=O)NCCN1Cc1cccc(C(F)(F)F)c1 (centres undefined)	1%	5	-3%	5	2	-13%
CC(C(=O)O)n1c(-c2ccn[nH]2)n[nH]c1=S (centres undefined)	0%	7	2%	5	-1	32%
CC1(C)Cc2c(cnn2-c2ccc(F)cc2)C(NC(=O)c2ccoc2)C1 (centres undefined)	1%	?	7%	-81*	1	-6%
Fc1ccc(N2CCN(Cc3c[nH]c4ccccc34)CC2)cc1	0%	.	.	.	.	.
CSc1ccccc1C(=O)Nc1cc2c(cc1C(=O)O)OCCCO2	1%	8	6%	-6	0	0%
O=C(Nc1nnc(S(=O)(=O)N2CCCCCC2)s1)c1ccccc1Cl	-7%	-4	-5%	-76*	-4	22%
CCn1cc(C(=O)N2CCN(c3ccccc3OC)CC2)c2cc(OC)c(OC)cc2c1=O	1%	8	0%	12	2	31%
CC(=O)Nc1nc(=S)ss1	-2%	6	4%	19	0	-2%
Clc1ccccc1OCCN1CCC(Cc2ccccc2)CC1	0%	16	-1%	-24	1	3%
Cc1cc(/C=C2\SC(=S)N(Cc3ccco3)C2=O)c(C)n1-c1ccccc1	-4%	-81*	?	-23	-1	?
CCOc1ccc(C(=O)N2CCN(CCc3ccccc3)CC2)cc1OCC	-1%	-30	-3%	-90*	0	-14%
Cc1cc(S(=O)(=O)Nc2nc(CN3CCOCC3)nc3sc4c(c23)CCC4)cc(C)c1C	-1%	-7	1%	0	-1	-8%
CC(C)n1c(SCC(=O)N2CCN(C)CC2)nc2c1c(=O)n(C)c(=O)n2C	3%	-2	1%	10	0	-6%
Cc1ccccc1OCc1n(CC(=O)OC2CC(C)CCC2C(C)C)c2ccccc2[n+]1C (centres undefined)	-1%	-82*!	-2%	-10	2	18%
Cc1cccc(N/C(=N/S(=O)(=O)c2ccccc2)c2ccccc2)n1	-1%	4	-2%	17	0	-12%
Cn1cc(C(=O)N2CCN(C(=O)c3ccco3)CC2)c2c3ccccc3n(C)c2c1=O	0%	-5	8%	13	-4	7%
C/C(=N\Nc1ccc(Cl)c(C(=O)O)c1)c1ccc2c(c1)OCO2	-2%	4	-1%	-5	-55*	-2%
C#CCCOC(=O)N1C2=NC(C(=O)OC)=C(C(=O)OC)[C@@H]3N(C)c4ccccc4[C@]23C[C@H]1C(=O)OC	1%	7	0%	14	-3	-7%
SMILES	MmCpn inh	KCNH2 WT inh	Rango-impB inh	KCNH2 3.1 block	CCT chaperon mod	Rango dissoc inh
COc1ccc(/C=C(/NC(=O)c2ccccc2)C(=O)NCCCn2ccnc2)cc1OC	2%	3	2%	-34	1	-4%
CCN(CC(=O)NCC1CCCO1)S(=O)(=O)c1ccc(Cl)cc1 (centres undefined)	-6%	-80*	0%	1	-1	3%
CC1(C(=O)NC2CCCC2)CCC(=O)N1CCOc1ccccc1 (centres undefined)	.	.	.	.	0	.
CCN(CC)S(=O)(=O)c1cccc(C(=O)N[C@H](C(=O)NCc2ccccc2F)C(C)C)c1	-2%	-7	-5%	3	1	-8%
CC(C)[C@]1(c2ccc(Cl)cc2)ON(c2ccccc2C(F)(F)F)C1=O	1%	.	.	.	.	.
COc1ccc(C(=O)c2ncc(C(F)(F)F)cc2Cl)cc1	2%	-4	-1%	38	-146*	0%
COc1ccc(C2Nc3ccccc3C(=O)N2Cc2ccccc2)cc1COc1ccc(Cl)cc1Cl (centres undefined)	0%	.	.	.	.	.
Cc1cc(OCc2cccc(Cl)c2)c(C)cc1CN1CCOCC1	0%	8	-5%	-71*	0	8%
CCOC(=O)CC1=C(C(=O)OCC)C(c2cc(OC)c(OC)cc2OC)C(C#N)=C(N)O1 (centres undefined)	0%	-14	?	2	0	15µM*
COc1ccc(F)cc1C(=O)C1CCCN(Cc2cccn2-c2ccccn2)C1 (centres undefined)	0%	-71*	1%	-86*	-3	6%
CCOc1ccc(N2CC(C(=O)Nc3ccc(N4CCOCC4)cc3)CC2=O)cc1 (centres undefined)	0%	-104*	-2%	14	1	12%
Cc1cc(N2CCN(c3nc4ccccc4s3)CC2)n2ncnc2n1	0%	21	5%	-72*	-5	6%
Cc1ccc(-n2c(O)c(C=Nc3cc(C)on3)c3ccccc3c2=O)c(C)c1	-2%	-5	?	6	-3	9.2µM*
